# Measurements published in the supplement of paper PMC10981050.
# Structures can show the parent of a compound that is named as a salt.
# Test system: MOLM14
# Assay: cell viability relative to vehicle control; higher = less cytotoxic
# Conditions: 10 µM; SRSF2 genotype: SRSF2 P95H/wt
# Method in brief: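 Mutant clones made by CRISPR editing and their isogenic wild-type counterparts, from four leukaemia lines, were exposed to a single 10 µM dose of each library compound for 48 h. The supernatant was then removed and CellTiter-Glo luminescence was read. Viability was reported as percent of the on-plate vehicle control.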
row,SMILES,cell viability [%]
1,CC1(C)CCC[C@](C)([C@H]2CC[C@]3(C)[C@@H]2[C@H](O)C[C@@H]2[C@@]4(C)CC[C@H](O)C(C)(C)[C@@H]4[C@@H](O)C[C@]23C)O1 [Panaxatriol],98.6
2,COc1cc2c(cc1OC)[C@@H]1Cc3ccc(OC)c(OC)c3CN1CC2 [Tetrahydropalmatine hydrochloride],93.4
3,CCCCCCCCOc1ccccc1C(=O)Nc1ccc(C(=O)OCC[N+](C)(CC)CC)cc1 [Otilonium Bromide],76.7
4,CC(CCc1ccccc1)NCC(=O)c1ccc(O)c(C(N)=O)c1 (centres undefined) [Labetalone hydrochloride],108
5,COC1(c2sc3c(N4CCOCC4)nc(-c4cnc(N)nc4)nc3c2C)COC1,26.3
6,CC(=O)N1CCN(c2ccc(OCC3COC(Cn4ccnc4)(c4ccc(Cl)cc4Cl)O3)cc2)CC1 (centres undefined) [Ketoconazole],40.9
7,CC(C)=CCOc1ccc(/C=C/C(=O)c2ccc(OCC=C(C)C)cc2OCC(=O)O)cc1 [Sofalcone],84.9
8,CC(C)=CCC[C@](C)(O[C@@H]1O[C@H](CO)[C@@H](O)[C@H](O)[C@H]1O)[C@H]1CC[C@]2(C)[C@@H]1[C@H](O)C[C@@H]1[C@@]3(C)CC[C@H](O)C(C)(C)[C@@H]3[C@@H](O[C@@H]3O[C@H](CO)[C@@H](O)[C@H](O)[C@H]3O[C@@H]3O[C@@H](C)[C@H](O)[C@@H](O)[C@H]3O)C[C@]12C [Ginsenoside Re],101
9,CC(=O)c1cc2c(o1)C(=O)c1ccccc1C2=O [Napabucasin],0.37
10,C/C=C(\C)C(=O)OC1c2c(ccc3ccc(=O)oc23)OC(C)(C)C1OC(=O)/C(C)=C/C (centres undefined) [Praeruptorin B],109
11,CN(C)CCCNC(=O)c1ccc(-c2cc(O)c3ncccc3c2)cc1,40.7
12,O=c1ncccn1[C@@H]1O[C@H](CO)[C@@H](O)[C@H]1O [Zebularine],89.7
13,C/C=C(/C)C(=O)OC(C)(C)[C@@H]1Cc2c(ccc3ccc(=O)oc23)O1 [Columbianadin],102
14,CCc1c(C(=O)NCCc2ccc(N3CCCCC3)cc2)[nH]c2ccc(Cl)cc12,85.4
15,COc1cccc(-c2cc(=O)c3ccccc3o2)c1N,99.5
16,CC/C=C(\C(=O)N[C@@H]1C(=O)N2C(C(=O)OCOC(=O)C(C)(C)C)=C(COC(N)=O)CS[C@H]12)c1csc(N)n1 [Cefcapene Pivoxil Hydrochloride],97.3
17,CO/N=C(\C(=O)N[C@@H]1C(=O)N2C(C(=O)OCOC(=O)C(C)(C)C)=C(/C=C\c3scnc3C)CS[C@H]12)c1csc(N)n1 [Cefditoren pivoxil],94.5
18,COc1cc2c(=O)c(-c3ccc(O)cc3)coc2cc1O [Glycitein],93.7
19,S=c1nc[nH]c2nc[nH]c12 [6-Mercaptopurine (6-MP) Monohydrate],87.4
20,COc1ccccc1C(=O)Nc1cc2c(cc1N1CCCC1)n(C)c(=O)n2C,79.4
21,C[C@H]1[C@H](C)CC[C@]2(C(=O)O[C@@H]3O[C@H](CO[C@@H]4O[C@H](CO)[C@@H](O[C@@H]5O[C@H](C)[C@H](O)[C@@H](O)[C@H]5O)[C@H](O)[C@H]4O)[C@@H](O)[C@H](O)[C@H]3O)CC[C@]3(C)C(=CC[C@@H]4[C@@]5(C)C[C@@H](O)[C@H](O)[C@@](C)(CO)[C@@H]5CC[C@]43C)[C@H]12 [Asiaticoside],103
22,O=C1N=C(N2CCOCC2)CN1c1ccc(Cl)cc1,94.8
23,Cc1ncc(COP(=O)(O)O)c(C=O)c1O [Pyridoxal phosphate],100
24,COc1c(N2C[C@@H]3CCCN[C@@H]3C2)c(F)cc2c(=O)c(C(=O)O)cn(C3CC3)c12 [Moxifloxacin],95.3
25,C=CC(=O)Nc1cccc(Nc2nc(Nc3ccc(OCCOC)cc3)ncc2F)c1,9.43
26,COC(=O)N[C@H](C(=O)N1CCC[C@H]1c1ncc(-c2ccc(-c3ccc(-c4cnc([C@@H]5CCCN5C(=O)[C@@H](NC(=O)OC)C(C)C)[nH]4)cc3)cc2)[nH]1)C(C)C [Daclatasvir Digydrochloride],67.7
27,Cc1coc2c1C(=O)C(=O)c1c-2ccc2c(C)cccc12 [Tanshinone I],76.1
28,CC(C)=CCCC(C)=CCCC(C)=CCCC(C)=CCC1=C(C)C(=O)c2ccccc2C1=O [Vitamin K2],87.7
29,C=CC(=O)N1CCC(Oc2cc3c(Nc4ccc(Cl)c(Cl)c4F)ncnc3cc2OC)CC1 [Poziotinib (HM781-36B)],53.4
